{
  "source": "PubChem BioAssay (EPA / NIEHS)",
  "key": {"[1]": {"assay": "IUF_NPC2c_oligodendrocyte_migration_120hr: Leibniz Research Institute for Environmental Medicine (IUF) 120-hour Neural Progenitor Cell Migration Assay for Oligodendrocyte Migration (NPC2c) (AID 2284297)", "method_in_brief": "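Exposure runs 5 days from differentiation onset at 37C, seven concentrations plus solvent control, DMSO at most 0.1%, applied to primary hNPC spheres on laminin. After fixation, O4 immunostaining gives oligodendrocyte distance from the sphere core, relative to radial glia migration.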"}, "[2]": {"assay": "IUF_NPC2a_radial_glia_migration_120hr: Leibniz Research Institute for Environmental Medicine (IUF) 120-hour Neural Progenitor Cell Migration Assay for Radial Glia Migration (NPC2a) (AID 2284298)", "method_in_brief": "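Migration distance in um, sphere core edge to migration-area edge, derived by nuclei-density algorithm from Hoechst images after 120 h compound exposure. Primary hNPC spheres differentiated on poly-D-lysine/laminin in N2 medium, 37C; medium half-replaced day 3.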"}, "[3]": {"assay": "IUF_NPC2a_radial_glia_migration_72hr: Leibniz Research Institute for Environmental Medicine (IUF) 72-hour Neural Progenitor Cell Migration Assay for Radial Glia Migration (NPC2a) (AID 2284299)", "experimental": "IUF_NPC2-5 is a cell-based, multiplexed assay that uses hNPC, a human primary neural progenitor cells, with measurements taken at 72 or 120 hours after chemical dosing in a 96-well plate. Human neural progenitor cells (hNPC) are generated from human fetal brain cortex at gestational week (GW) 16-19. In the neural progenitor cell migration and differentiation assay (NPC2-5), hNPCs grown as spheres are plated on an extracellular matrix and migrate and differentiate out of the sphere core. The processes radial glia migration, neuronal and oligodendrocyte migration as well as neuronal differentiation, neuronal morphology and oligodendrocyte differentiation are studied using automated phase contrast imaging and automated fluorescence imaging in combination with high content image analysis. In parallel, the cell viability is assessed using an alamar blue viability assay and the cytotoxicity using a lactate dehydrogenase dependent membrane integrity assay.IUF_NPC2a_radial glia_migration_72hr is one of 12 assay components measured from the IUF_NPC2-5 assay. The migration distance of radial glia at 72 hr is assessed in um from the edge of the sphere core to the edge of the migration area based on brightfield images of each well. Therefore, each plate is scanned using a high content imaging device. Images are exported and the migration distance is measured manually in four directions using ImageJ. The mean of four measures per well is used as raw data input.Data from the IUF_NPC2a_radial_glia_migration_72hr component was analyzed at the endpoint IUF_NPC2a_radial_glia_migration_72hr in the positive analysis fitting direction relative to DMSO as the negative control and baseline of activity. Using a type of migration reporter, gain or loss-of-signal activity can be used to understand developmental effects.\n(§1) Culture protocol: After the cell expansion period the cells are cultured for up to four weeks in which they are passaged every week as described in 3.6. Between one to three days after passaging spheres at a size of 0.3 mm are picked for the test method. […] Therefore, half of the test condition solution (e.g. solvent control or compound dilution) is replaced by freshly prepared test condition solution.Test Method: Migration distance and cytotoxicity is determined after 72 hours based on brightfield images of each well. […] On the ICC images, migration after 120 hours, neuronal and oligodendrocyte number, neuronal morphology and neuron/oligodendrocyte specific migration is assessed. immunocytochemical staining (ICC) generates an image for each sphere. The plates are scanned using an automated high content imaging device and all nuclei and their positions are determined automatically based on their intensity and size. […]"}, "[4]": {"assay": "IUF_NPC2b_neuronal_migration_120hr: Leibniz Research Institute for Environmental Medicine (IUF) 120-hour Neural Progenitor Cell Migration Assay for Neuron Migration (NPC2b) (AID 2284300)", "method_in_brief": "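TUBB3-positive neurons are imaged after 120 h of differentiation, and their mean distance from the sphere edge is normalised to radial glia migration. Single 0.3 mm fetal hNPC spheres on poly-D-lysine/laminin received 7 compound concentrations, ≤0.1% DMSO, refreshed at day 3.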"}, "[5]": {"assay": "IUF_NPC3_neuronal_differentiation_120hr: Leibniz Research Institute for Environmental Medicine (IUF) 120-hour Neuronal Differentiation Assay (NPC3) (AID 2284301)", "experimental": "IUF_NPC2-5 is a cell-based, multiplexed assay that uses hNPC, a human primary neural progenitor cells, with measurements taken at 72 or 120 hours after chemical dosing in a 96-well plate. Human neural progenitor cells (hNPC) are generated from human fetal brain cortex at gestational week (GW) 16-19. In the neural progenitor cell migration and differentiation assay (NPC2-5), hNPCs grown as spheres are plated on an extracellular matrix and migrate and differentiate out of the sphere core. The processes radial glia migration, neuronal and oligodendrocyte migration as well as neuronal differentiation, neuronal morphology and oligodendrocyte differentiation are studied using automated phase contrast imaging and automated fluorescence imaging in combination with high content image analysis. In parallel, the cell viability is assessed using an alamar blue viability assay and the cytotoxicity using a lactate dehydrogenase dependent membrane integrity assay.IUF_NPC3_neuronal_differentiation_120hr is one of 12 assay components measured from the IUF_NPC2-5 assay. Neuronal differentiation is determined as the number of all TUBB3 positive cells in percent of the number of Hoechst-positive nuclei in the total neurosphere migration area (see IUF_NPC2a_ glia_migration_120hr) after 120 hr of migration/differentiation. Neurons are automatically identified using a convolutional neural network (CNN) that was trained using manually annotated images of differentiated neurons. Data from the IUF_NPC3_neuronal_differentiation_120hr component was analyzed at the endpoint IUF_NPC3_neuronal_differentiation_120hr in the positive analysis fitting direction relative to DMSO as the negative control and baseline of activity. Using a type of differentiation reporter, gain or loss-of-signal activity can be used to understand developmental effects.\nas §1"}, "[6]": {"assay": "IUF_NPC4_neurite_length_120hr: Leibniz Research Institute for Environmental Medicine (IUF) 120-hour Neuronal Morphology Assay for Neurite Length (NPC4) (AID 2284302)", "method_in_brief": "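Human fetal neural progenitor spheres (0.3 mm) plated on poly-D-lysine/laminin in N2 differentiation medium, exposed from day 0 for 120 h with half-medium refresh at day 3, 37C. Mean neurite length (um) of TUBB3-positive neurons from skeletonized immunostaining images; DMSO ≤0.1%.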"}, "[7]": {"read-out": "Thrombomodulin, THBD (gene 7056)", "assay": "BSK_LPS_Thrombomodulin: BioMAP Diversity Plus: LPS Assay for Thrombomodulin Biomarker Activity (AID 2284296)", "conditions": "primary human HUVEC with PBMC", "method_in_brief": "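Human umbilical vein endothelial cells co-cultured with PBMC and stimulated with LPS; cell-surface thrombomodulin measured by ELISA 24 hours after compound. Gain or loss versus DMSO; cytotoxicity checked by SRB staining in parallel cultures.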"}, "[8]": {"read-out": "CD69, CD69 (gene 969)", "assay": "BSK_LPS_CD69: BioMAP Diversity Plus: LPS Assay for CD69 Biomarker Activity (AID 2284303)", "conditions": "primary human HUVEC with PBMC", "method_in_brief": "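Human umbilical vein endothelial cells co-cultured with PBMC under LPS stimulation, chemical exposure 24 h; cell-surface CD69 measured by ELISA and fitted in the positive direction versus DMSO.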"}, "[9]": {"assay": "IUF_NPC5_oligodendrocyte_differentiation_120hr: Leibniz Research Institute for Environmental Medicine (IUF) 120-hour Oligodendrocyte Differentiation Assay (NPC5) (AID 2284304; active = hit-call score of the fitted dose curve at least 0.9, where 1 is the maximum)", "method_in_brief": "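Oligodendrocyte differentiation scored as O4-positive cells, found by CNN image analysis, as percent of Hoechst-stained nuclei in the migration area. Scoring followed 5 days of exposure of plated hNPC neurospheres differentiating in DMEM/F12 N2 medium at 37C, with compound refreshed at day 3.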"}, "[10]": {"assay": "IUF_NPC4_neurite_area_120hr: Leibniz Research Institute for Environmental Medicine (IUF) 120-hour Neuronal Morphology Assay for Neurite Area (NPC4) (AID 2284305; active = hit-call score of the fitted dose curve at least 0.9, where 1 is the maximum)", "method_in_brief": "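Human fetal neural progenitor spheres (0.3 mm) plated on poly-D-lysine/laminin in N2 differentiation medium, exposed 120 h (7 concentrations, DMSO ≤0.1%, half-medium refresh day 3). Fixed, TUBB3 immunostained; mean neurite area per neuron by Omnisphero skeletonization.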"}},
  "note": "Records with an inconclusive call do not appear. More than one record can exist for a structure, and the calls need not agree. Active and inactive are the calls of the source. Rule for the calls, unless noted: active = hit-call score of the fitted dose curve at least 0.9, where 1 is the maximum; inactive = score below 0.9.",
  "data": [
    {"smiles": "CN(C)CCOC(C)(c1ccccc1)c1ccccn1", "note": "(centres undefined)", "values": [
      {"measurement": "outcome", "setting": "[1]", "value": "inactive"},
      {"measurement": "outcome", "setting": "[2]", "value": "inactive"},
      {"measurement": "outcome", "setting": "[3]", "value": "inactive"},
      {"measurement": "outcome", "setting": "[4]", "value": "inactive"},
      {"measurement": "outcome", "setting": "[5]", "value": "inactive"},
      {"measurement": "outcome", "setting": "[6]", "value": "inactive"}
    ]},
    {"smiles": "O=C(Nc1ccc2c(O)c(N=Nc3ccc(N=Nc4ccc(S(=O)(=O)O)cc4)cc3)c(S(=O)(=O)O)cc2c1)c1ccccc1", "values": [
      {"measurement": "outcome", "setting": "[7]", "value": "inactive"},
      {"measurement": "outcome", "setting": "[8]", "value": "inactive"}
    ]},
    {"smiles": "COCCOCCOCCO", "values": [
      {"measurement": "outcome", "setting": "[1]", "value": "inactive"},
      {"measurement": "outcome", "setting": "[2]", "value": "inactive"},
      {"measurement": "outcome", "setting": "[3]", "value": "inactive"},
      {"measurement": "outcome", "setting": "[4]", "value": "inactive"},
      {"measurement": "outcome", "setting": "[5]", "value": "inactive"},
      {"measurement": "outcome", "setting": "[9]", "value": "inactive"},
      {"measurement": "outcome", "setting": "[10]", "value": "inactive"}
    ]},
    {"smiles": "O=CN1CCOCC1", "values": [
      {"measurement": "outcome", "setting": "[7]", "value": "inactive"},
      {"measurement": "outcome", "setting": "[8]", "value": "inactive"}
    ]},
    {"smiles": "C=CC(C)(O)CCC=C(C)C", "note": "(centres undefined)", "values": [
      {"measurement": "outcome", "setting": "[7]", "value": "inactive"},
      {"measurement": "outcome", "setting": "[8]", "value": "inactive"}
    ]},
    {"smiles": "CC(CN=Cc1ccccc1O)N=Cc1ccccc1O", "note": "(centres undefined)", "values": [
      {"measurement": "outcome", "setting": "[7]", "value": "inactive"},
      {"measurement": "outcome", "setting": "[8]", "value": "inactive"}
    ]},
    {"smiles": "COCCc1ccc(OCC(O)CNC(C)C)cc1", "note": "(centres undefined)", "values": [
      {"measurement": "outcome", "setting": "[1]", "value": "inactive"},
      {"measurement": "outcome", "setting": "[2]", "value": "inactive"},
      {"measurement": "outcome", "setting": "[3]", "value": "inactive"},
      {"measurement": "outcome", "setting": "[4]", "value": "inactive"},
      {"measurement": "outcome", "setting": "[5]", "value": "inactive"},
      {"measurement": "outcome", "setting": "[6]", "value": "inactive"},
      {"measurement": "outcome", "setting": "[9]", "value": "inactive"},
      {"measurement": "outcome", "setting": "[10]", "value": "inactive"}
    ]},
    {"smiles": "Oc1c(Cl)cc(Cl)c(Cl)c1Cc1c(O)c(Cl)cc(Cl)c1Cl", "values": [
      {"measurement": "AC50", "setting": "[1]", "value": "124 nM (active)"},
      {"measurement": "AC50", "setting": "[2]", "value": "272 nM (active)"},
      {"measurement": "AC50", "setting": "[3]", "value": "380 nM (active)"},
      {"measurement": "AC50", "setting": "[4]", "value": "566 nM (active)"},
      {"measurement": "AC50", "setting": "[5]", "value": "472 nM (active)"},
      {"measurement": "AC50", "setting": "[6]", "value": "168 nM (active)"},
      {"measurement": "AC50", "setting": "[9]", "value": "75.1 nM (active)"},
      {"measurement": "AC50", "setting": "[10]", "value": "264 nM (active)"}
    ]},
    {"smiles": "CCOC(=O)C(C#N)=C(c1ccccc1)c1ccccc1", "values": [
      {"measurement": "outcome", "setting": "[7]", "value": "inactive"},
      {"measurement": "AC50", "setting": "[8]", "value": "27900 nM (active)"},
      {"measurement": "outcome", "setting": "[8]", "value": "inactive"}
    ]},
    {"smiles": "CC1(C)CCC[C@]2(C)[C@H]3CCO[C@]3(C)CC[C@@H]12", "values": [
      {"measurement": "outcome", "setting": "[7]", "value": "inactive"},
      {"measurement": "outcome", "setting": "[8]", "value": "inactive"}
    ]},
    {"smiles": "CCCCCCC(CO)CCCC", "note": "(centres undefined)", "values": [
      {"measurement": "outcome", "setting": "[7]", "value": "inactive"},
      {"measurement": "outcome", "setting": "[8]", "value": "inactive"}
    ]}
  ]
}
